Screening data (PubChem)
In the library only some 0.86% were active in any assay of this set; here they are far more common.
CDC25B-CDK2 inh: human CDC25B-CDK2/CyclinA binding inhibition; HTRF CDC25B-CDK2/CyclinA binding, anti-His/anti-Flag; stronger effect = higher value; z-score (no concentration beside the values); 94,000 compounds, 0.72% hits; AID 1259370; in the data active means z-score above about 3.2
HIV TAR-Tat: HIV-1 TAR-Tat binding disruption. z-score (no concentration beside the values). 100,000 compounds, 0.6% hits. AID 1259389. HIV-1 TAR RNA, Tat peptide displacement FRET; stronger effect = higher value; active means z-score of 3 or more in at least 2 runs
Numbers without * were called inactive; · = no result shown.

SMILES	CDC25B-CDK2 inh	HIV TAR-Tat
Cn1c(=O)n(Cc2ccccc2)c(=O)c2c1nc1n2CCN1c1ccc(F)cc1	·	1.6
Cn1c(=O)c2cc(C(=O)NCCCN3CCCC3)sc2c2ccccc21	0.42	-0.48
Cc1cccn2c(Nc3ccc4c(c3)OCCO4)c(-c3ccc(O)cc3)nc12	0.82	0.06
Cc1ccc(CNC(=O)NCc2c(-n3cccc3)sc3c2CCCC3)cc1	-1.2	13*
Cc1ccc2c(c1)-c1c(cnn1CC(=O)N(CCN(C)C)Cc1ccco1)CO2	-1.8	1.1
CC(C)CCNC(=O)C1CCCN(S(=O)(=O)c2ccc3c(c2)C(C)(C)C(=O)N3C)C1 (configuration not stated)	-2.1	1.1
CCCc1nn2c(=O)cc(CSc3nc(-c4ccco4)nc4cc(=O)[nH]n34)nc2s1	·	0.67
CNC(=O)Cn1c(=O)c2cccn2c2cccnc21	·	-0.29
Cc1nnc(NC(=O)C(=O)c2cc(C)n(-c3ccc(Cl)cc3)c2C)s1	0.27	1.2
CCOc1cc(/C=c2\sc3nc4ccccc4n3c2=O)ccc1OCc1ccccc1F	-2.7	·
O=c1cc(O)c2sc3nc(-c4ccncc4)ccc3c2[nH]1	2.5	15*
CC(=O)N1N=C(c2cc(C3CC3)nc3ccccc23)OC1c1ccc(Cl)cc1 (configuration not stated)	·	2.8
O=C1CC(c2ccc(F)cc2)Cc2c1cnc1[nH]n(-c3ccccc3)c(=O)c21 (configuration not stated)	-1.1	-0.5
COc1ccc(OCC(=O)Nc2nn3c(-c4ccco4)nnc3s2)cc1	0.67	25*
N#CC1=C2SCN(C3CCCCC3)CN2C(=O)CC1c1ccccc1 (configuration not stated)	-1.3	2.1
Cc1ccc(-c2nc(SCc3cc(=O)c4cccc(Cl)c4[nH]3)n[nH]2)cc1	·	0.33
C[C@H]1c2cccc(O)c2C(O)=C2C(=O)[C@]3(O)C(O)=C(C(N)=O)C(=O)[C@@H](N(C)C)[C@@H]3[C@@H](O)[C@@H]21	-0.66	24*
CSc1ccc(C2C3=C(Nc4c2c(=O)[nH]c(=O)n4C)c2ccccc2C3=O)cc1 (configuration not stated)	-3	7.4*
Cc1cc(C)c(S(=O)(=O)Nc2ccc[nH]c2=O)c(C)c1	9.4*	-1.9
C[C@](N)(Cc1ccc(O)c(O)c1)C(=O)O	0.01	26*
O=c1cc(-c2ccc(O)c(O)c2)oc2cc(O)cc(O)c12	·	33*
O=C(CSc1n[nH]c(-c2ccco2)n1)c1ccc(Cl)cc1	-2.2	17*
COCCCN=C1NS(=O)(=O)C(c2ccc(F)cc2)=C1C	·	0.46
Cc1ccc(CN(C(=O)c2cccs2)c2ccccn2)o1	-1	0.53
CSc1nc(NCCCO)c2sc3nc(C)c4c(c3c2n1)CC(C)(C)OC4	-6	-0.1
SMILES	CDC25B-CDK2 inh	HIV TAR-Tat
CCOC(=O)Cn1cnc2nn(-c3ccccc3)cc2c1=O	3.6	5.1*
C=C(C)Cn1c(SCC(N)=O)nc2sc3c(c2c1=O)CCCC3	-2.2	·
CC1=C(c2ccc(C)c(C)c2)S(=O)(=O)N=C1N1CC(C)CC(C)C1 (configuration not stated)	-9	0.05
O=C(c1noc2c1CCc1sccc1-2)N1CCN(c2ccccc2F)CC1	·	-0.13
CCOC(=O)c1c(C)oc2cc(Br)c(OC(=O)C(C)(C)C)cc12	-0.52	·
COCC(C)Nc1sc(S(=O)(=O)c2ccccc2)nc1S(=O)(=O)c1ccc(C)cc1 (configuration not stated)	-1.7	1.5
CC(=O)Nc1nc(C)c(-c2csc(Nc3ccc(S(=O)(=O)Nc4cc(C)on4)cc3)n2)s1	-1.6	·
C=CCNC(=O)Nc1ccc2snnc2c1	10*	2.1
COc1cccc(Cn2cc3c(-c4ccc(OC)c(OC)c4)nnc-3c3cc4c(cc32)OCCO4)c1	2.8	5.1*
COc1cc2c3c(c1OC)C1(C=CC(=O)C=C1)CC3N(C)CC2 (configuration not stated)	8.3*	-3
O=C(/C=C/c1cccnc1)c1ccc[cH-]1.[Fe+2].c1cc[cH-]c1	15*	·
Nc1c(-c2nc(-c3ccccc3)cs2)c2ccccn2c1C(=O)c1cccs1	25*	0.36
O=C(CCSc1nnc2ccccn12)Nc1nc(-c2ccccc2)ns1	-0.63	0.46
CCOc1ccc2nc(NC(=O)Nc3cc(Cl)c(OC)cc3OC)sc2c1	-2.3	1.3
CCC(=O)N1CCc2cc(Br)cc(S(=O)(=O)NCCN3CCCCC3C)c21 (configuration not stated)	3.4	·
COc1ccc2c(c1)CC(NC(=O)NCCN1CCN(C)CC1)CO2 (configuration not stated)	·	1.3
CSc1nc(N)nc2sc3c(O)cc(=O)[nH]c3c12	6.5	11*
CCN1CCN(c2cc(NCCO)c3c4c(onc24)-c2ccccc2C3=O)CC1	1.1	15*
O=S(=O)(c1cccc2nsnc12)N1CCn2c(nc3ccccc32)C1	-0.8	0.79
Cc1cccc(-c2nnn3c2nc(NCc2ccco2)c2ccccc23)c1	-1.8	7.8*
O=C(O)Cc1ccc(OC(F)(F)F)cc1	-1.9	·
CCCCNC(=O)c1sc2nc(C)cc(C)c2c1-n1cccc1	-1.9	·
COc1ccc(-c2nnc3c4cc5c(cc4n(Cc4ccccc4)cc2-3)OCCO5)cc1OC	2	0.88
COc1ccc(OC)c(CN2CCN(Cc3ccc4c(c3)OCO4)CC2)c1	-0.45	0.34
CN(C)c1ccc(C2C(C#N)=C3N=C(N)c4ccccc4N3C3=C2C(=O)CCC3)cc1 (configuration not stated)	-1.7	-4
SMILES	CDC25B-CDK2 inh	HIV TAR-Tat
CCC(C)N1C(=O)c2cc3occc3n2CC1(C)C(=O)NC1CCC(C)CC1 (configuration not stated)	·	5.3
Cc1c(Cl)cccc1NC(=O)Nc1nc2ccc(S(C)(=O)=O)cc2s1	-2.7	-0.08
COc1ccc2cc(NC(=O)Nc3ccc(OC)c4cccnc34)n(C)c2c1	14*	0.07
COC(=O)c1ccc(C2/C(=C(/O)c3ccc(C)cc3)C(=O)C(=O)N2c2cccnc2)cc1 (configuration not stated)	12*	0.97
Cn1c(SCC(=O)Nc2ccc(Br)cc2)ncc(C(=O)Nc2ccccc2)c1=O	·	0.28
Cc1c(C(=O)O)sc2ncnc(NCc3ccc4c(c3)OCO4)c12	·	5*
Cc1cc(NC(=O)c2cccs2)c([N+](=O)[O-])cc1C	-1.2	·
O=C1NC(NS(=O)(=O)c2ccccc2)(C(F)(F)F)C(=O)N1c1ccc(F)c(Cl)c1 (configuration not stated)	18*	·
COc1ccc(NS(=O)(=O)c2cc(-c3onc(C)c3C)ccc2OC)cc1OC	·	1.5
CCOC(=O)COc1cc2oc(C)c(-c3nc4ccccc4s3)c(=O)c2cc1CC	-2.6	·
CSc1nnc(NC(=O)c2cc(=O)c3cc(Cl)ccc3o2)s1	-0.4	-0.38
Cc1ccc(NC(=O)Nc2ccc3snnc3c2)cc1	-0.55	·
Cc1ccc(C(=O)CC2(O)C(=O)N(CCc3ccccc3)c3ccc(Cl)cc32)o1 (configuration not stated)	-1.8	1
CC(C)CN(CC(C)C)S(=O)(=O)c1ccc(CCN2C(=O)c3cccnc3C2=O)cc1	·	0.24
Cc1cc(C)c2c(n1)nn1c(C)c(CCC(=O)NC3CCCC3)c(C)nc21	-1.8	2.5
CC1CS(=O)(=O)N(c2ccc(C(=O)N3CCN(Cc4ccc5c(c4)OCO5)CC3)cc2)C1=O (configuration not stated)	0.18	2.5
CN(C1CCCCC1)C1CCN(C(=O)C2CCN(c3ccc(-c4cccs4)nn3)CC2)CC1	·	-1.1
O=C(Cc1csc(-c2ccccc2)n1)Nc1nc(-c2ccccc2)cs1	0.55	0.46
